Assay outcomes from PubChem BioAssay.
HP1b binding inh = inhibitors of HP1-beta chromodomain binding to methylated histone tails. 390,000 tested, 0.56% active. AlphaScreen HP1-beta / biotin-H3K9me3 peptide binding. P83916. AID 540317. Potency, µM (doses to about 114 µM), usual class: inhibitors; note: nearly all actives have a fitted effect of over 70% in size
Target sequence (P83916 whole entry, looked up): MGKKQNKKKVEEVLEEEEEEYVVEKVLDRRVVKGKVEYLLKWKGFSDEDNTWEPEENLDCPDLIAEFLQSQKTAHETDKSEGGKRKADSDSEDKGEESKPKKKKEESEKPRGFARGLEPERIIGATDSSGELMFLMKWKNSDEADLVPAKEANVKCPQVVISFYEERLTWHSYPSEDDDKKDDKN
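AlphaScreen: HP1-beta (50 nM) preformed 30 min with biotin-H3(1-18)K9me3 peptide (50 nM) in PBS pH 7.4, 0.01% Tween-20. Compound added for 30 min at RT, then streptavidin donor/nickel chelate acceptor beads (10 ug/mL) for 30 min.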
Sfp inh = blocks B. subtilis Sfp PPTase activity; Biochemical Sfp PPTase activity, qHTS; AID 1490; 310,000 tested, 3.5% active; Potency, µM, actives largely listed as inhibitors;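 note: the enzyme is Sfp with the accession as filed and its product quenches rhodamine fluorescence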
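Reaction rates are the 30-min fluorescence difference (ex 525, em 598 nm) in wells containing 15 nM Sfp, 5 uM rhodamine-CoA and 12.5 uM BHQ-2-YbbR at pH 7.6 with 10 mM MgCl2.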
L3MBTL1 block = L3MBTL1 (human) inhibition; AlphaScreen L3MBTL1–H3K9me1 peptide binding; 230,000 tested, 0.66% active; Potency, µM (doses to about 57.1 µM), actives largely listed as inhibitors; note: nearly all actives have a fitted effect of over 60% in size
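L3MBTL1 (50 nM) pre-complexed 30 min with biotinylated H3(1-15)K9me1 peptide (75 nM), then compounds added for 30 min at room temperature; AlphaScreen streptavidin donor/nickel chelate acceptor beads (10 ug/mL final) read after 30 min dark incubation.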
G9a inh = G9a (human) methyltransferase inhibition; Q96KQ7; G9a H3K9 monomethylation, AlphaScreen, 2 h; Potency, µM (doses to about 102 µM), actives largely listed as inhibitors; 350,000 tested, 8.8% active; note: nearly all actives have a fitted effect of over 75% in size
Target sequence (Q96KQ7 913-1193 limits assumed): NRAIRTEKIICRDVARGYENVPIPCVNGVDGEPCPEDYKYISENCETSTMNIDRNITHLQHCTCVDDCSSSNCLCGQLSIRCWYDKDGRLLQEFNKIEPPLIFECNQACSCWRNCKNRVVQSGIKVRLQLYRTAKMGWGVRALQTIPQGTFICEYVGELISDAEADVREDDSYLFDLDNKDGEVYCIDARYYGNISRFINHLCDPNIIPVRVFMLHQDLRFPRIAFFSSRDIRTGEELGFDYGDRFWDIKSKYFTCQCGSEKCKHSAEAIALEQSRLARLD
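Readings reflect AlphaScreen signal from monomethyl-H3K9 antibody detection. HMT at 20 nM; substrate b-H3K9 500 nM; cofactor SAM 20 uM; 2 h RT reaction; compounds tested as titrations in qHTS with 15 min preincubation.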
BAZ2B block = blocks human BAZ2B | Q9UIF8 | AlphaScreen BAZ2B-H3K14Ac peptide displacement | Potency, µM (doses to about 114 µM), actives largely listed as inhibitors | 360,000 tested, 4.4% active; note: nearly all actives have a fitted effect of over 60% in size
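AlphaScreen luminescence quantifies BAZ2B engagement of H3K14Ac peptide; the protein and biotinylated peptide are both at 50 nM final, buffer PBS pH 7.4 with 0.01% Tween-20, all steps at room temperature.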
JMJD2A Tudor = inhibitors of human JMJD2A Tudor domain. Potency, µM (series often up to 114 µM), hits mostly inhibitors. 390,000 tested, 4.4% active. O75164. AlphaScreen JMJD2A-Tudor / H3K4me3 peptide binding. AID 504339; note: nearly all actives have a fitted effect of over 50% in size
Large screens that a line does not name were inactive. Hits are enriched below; roughly 12% of the tested compounds scored in any of these assays. Calls come from the whole dose curve; as a rule, active = well fitted curve in the direction sought with a large enough effect; inconclusive = small, poorly fitted or top-dose-only effect, or another doubt; inactive = no such curve, though single readings can be large; an effect the other way counts as inactive or inconclusive.

CC1CN(C(=S)NC(=O)c2ccco2)CC(C)O1 (stereo not given)	Sfp inh inconclusive, G9a inh inconclusive, JMJD2A Tudor inconclusive
O=C(C[n+]1ccc(Cc2ccccc2)cc1)Nc1ccc([N+](=O)[O-])cc1Cl	none
CC1=CN2C(=N)/C(=C/c3ccc(Sc4ccc(C)cc4)o3)C(=O)N=C2S1	HP1b binding inh 28.2µM, L3MBTL1 block inconclusive, G9a inh 25.1µM, BAZ2B block 22.4µM
COC(=O)c1ccccc1NC(=O)Cn1nc(C(F)(F)F)c2c1CCCC2	none (no result: Sfp inh, L3MBTL1 block)
CC(C)C[C@H](NC(=O)c1nc[nH]c1C(=O)N[C@@H](CC(C)C)C(=O)OC(C)(C)C)C(=O)OCc1ccccc1	none
CSc1ccc(S(=O)(=O)N2CCC(C(=O)Nc3ccc(NC(C)=O)cc3)CC2)cc1	G9a inh 39.8µM (no result: L3MBTL1 block)
CCn1cnc2cc(NC(=O)c3ccc(C)cc3)ccc21	none (no result: G9a inh)
CN(C)CCN(C(=O)c1ccc2ccccc2c1)c1nc2ccc(F)cc2s1	G9a inh 45µM, JMJD2A Tudor inconclusive (no result: L3MBTL1 block)
COc1ccc2cc(C(=O)N(C)CC(=O)Nc3ccccc3Br)ccc2c1	G9a inh 8.91µM (no result: Sfp inh)
O=C1CC(c2ccco2)c2ccc3ccccc3c2N1 (stereo not given)	G9a inh 50µM, BAZ2B block 50µM, JMJD2A Tudor inconclusive
Cc1ccccc1COc1ccc(/C(O)=C2/C(=O)C(=O)N(CCCn3ccnc3)C2c2ccco2)cc1 (stereo not given)	Sfp inh inconclusive, G9a inh 32µM, JMJD2A Tudor inconclusive
COCCCN1C(=O)c2ccc(C(=O)NCCc3ccccc3)cc2C1=O	none (no result: L3MBTL1 block)
CN1/C(=C\C=N\O)C(C)(C)c2ccccc21	none
C#CCCCO/N=C1/C[C@@H](O)[C@@H](O)[C@@H]2[C@@H]3C(=O)N(C[C@@H]4CCCO4)C(=O)[C@H]3CC[C@@H]12	none (no result: HP1b binding inh, L3MBTL1 block, G9a inh, BAZ2B block, JMJD2A Tudor)
NC(=O)CC(NC(=O)c1ccccc1)c1ccc(NC2CCCC2)c([N+](=O)[O-])c1 (stereo not given)	none (no result: L3MBTL1 block)
CCOC(=O)COc1ccc2ccccc2c1/C=C/[N+](=O)[O-]	Sfp inh 20µM, G9a inh 18µM
COc1ccc2c(c1)OC(=O)CC2c1ccccc1OC (stereo not given)	none (no result: BAZ2B block)
CS(=O)(=O)c1ccc2nc(NC(=O)c3ccccc3Br)sc2c1	G9a inh 50µM
COc1cc(C(CCN2CCOCC2)c2c(OC)cc(OC)c3c(-c4ccccc4)cc(=O)oc23)cc(OC)c1OC (stereo not given)	Sfp inh inconclusive, G9a inh inconclusive, JMJD2A Tudor 79.4µM (no result: BAZ2B block)
O=C(CNC(=O)c1ccco1)OCC(=O)c1ccc2c(c1)CCCC2	G9a inh 50.1µM
COc1cccc(C(=O)C(=O)c2cccc(OC)c2OC)c1OC	none (no result: Sfp inh, L3MBTL1 block, G9a inh, BAZ2B block)
Nc1n[nH]c(-c2ccccc2[N+](=O)[O-])n1	none
Cc1ccc(/C=C/C(=O)N2CCN(S(=O)(=O)c3ccc(C)c(C)c3)CC2)o1	HP1b binding inh inconclusive, Sfp inh 17.8µM, G9a inh 2.82µM, BAZ2B block inconclusive, JMJD2A Tudor 44.7µM
CCOC(=O)c1sc(/N=C/c2ccc(O)cc2O)cc1C	G9a inh 22µM, JMJD2A Tudor inconclusive
CC(C)(C)c1csc(N/N=C/c2cccnc2)n1	G9a inh inconclusive, BAZ2B block 40µM, JMJD2A Tudor inconclusive
CCN(CC)CCN1C(=O)C(=O)/C(=C(/O)c2c(C)[nH]c(C(=O)OC)c2C)C1c1ccco1 (stereo not given)	G9a inh inconclusive, JMJD2A Tudor inconclusive
Cc1cc(NC(=O)CSc2nnc(-c3ccncc3)n2N)ccc1Br	G9a inh 35.5µM, JMJD2A Tudor 79.4µM
Cc1occc1C(=O)NCCc1ccc(Cl)cc1	G9a inh 79µM (no result: L3MBTL1 block)
O=C(O)c1ccccc1NS(=O)(=O)c1ccc(NN=Cc2ccc(F)cc2)c([N+](=O)[O-])c1	HP1b binding inh inconclusive, JMJD2A Tudor 45µM (no result: Sfp inh, G9a inh, BAZ2B block)
COc1ccc(OC)c(CN2CCN(C(=O)c3ccco3)CC2)c1	HP1b binding inh inconclusive, G9a inh 18µM, BAZ2B block inconclusive, JMJD2A Tudor 0.79µM
CCOc1ccc(S(=O)(=O)NCCc2ccccn2)cc1	none (no result: Sfp inh, G9a inh, BAZ2B block)
